The structures appear in SMILES notation. Records with an inconclusive call do not appear. The source made the active and inactive calls. Calls come from the whole dose curve. Square brackets hold non-standard residues; d marks the D form. Peptide text beside a SMILES is read from it. dPhe(4-Cl) = N[C@H](Cc1ccc(Cl)cc1)C(=O)O; d2Nal = N[C@H](Cc1ccc2ccccc2c1)C(=O)O; dCit = NC(=O)NCCC[C@@H](N)C(=O)O; d3Pal = N[C@H](Cc1cccnc1)C(=O)O

Data on 21 compounds can be found in PubChem BioAssay (NCATS).

The nature of test [1]: Confirmatory qHTS to identify inhibitors of SARS-CoV-2 cell entry (AID 1645844). Note: potency is the fitted concentration of half-maximal effect; nearly all actives have a fitted effect of over 45% in size. The gist of the method: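 HEK293-ACE2 cells were pretreated 1 h with compound, then infected with MLV-based pseudoparticles bearing C-terminally truncated Wuhan-Hu-1 spike for 48 h at 37C; luciferase luminescence normalized to spike PP and bald PP wells.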
Test [2] is described as follows: Primary qHTS to identify inhibitors of SARS-CoV-2 cell entry (AID 1645846). Note: nearly all actives have a fitted effect of over 45% in size. Note: potency is the fitted concentration of half-maximal effect. The note with it: SARS-CoV-2 pseudovirus cell entry assay, luminescence; activity change, negative = inhibition: at 57.1 µM (top of the series) unless noted. An outline of the steps:
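Data are normalized to wells receiving SARS-CoV-2-S pseudoparticles and those given bald particles. Entry signal was luciferase luminescence in stable hACE2 Expi293F cells, 48 hr post-infection, after 1 hr compound pretreatment.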
On the technique in general: qHTS replaces the single test concentration by a dilution series.

Test [3] can be described thus: VSVG counterscreen qHTS to identify inhibitors of SARS-CoV-2 cell entry (AID 1645847). Note: potency is the fitted concentration of half-maximal effect; nearly all actives have a fitted effect of over 65% in size. The gist of the method: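 Counterscreen using VSV-G (not spike) pseudotyped MLV particles on ACE2-expressing Expi293F cells after 1 h compound preincubation; infection ran 48 h at 37 °C. Data normalized to VSV-G PP and bald-PP wells.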
The nature of test [4]: Primary qHTS for Huh7 cytotoxicity: counterscreen for inhibitors of MERS-S pseudotyped particle cell entry (AID 1479147). The note with it: outcome: dose series up to 57.1 µM unless noted.
Test [5] can be described thus: Primary qHTS for inhibitors of MERS-S pseudo-typed particle cell entry (AID 1479149). For activity change, negative = inhibition: % is set by controls: 0 for no effect and ±100 for the full control effect. Note: nearly all actives have a fitted effect of over 60% in size. The note with it: outcome: dose series up to 57.1 µM unless noted.
Test [6] in a line: Primary qHTS for Vero E6 cytotoxicity: counterscreen for inhibitors of SARS-S pseudo-typed particle cell entry (AID 1479150). The note with it: outcome: dose series up to 57.1 µM unless noted.
Test [7] in a line: Cytotoxicity counterscreen for inhibitors of SARS-CoV-2 cell entry (AID 1645845). Note: nearly all actives have a fitted effect of over 50% in size. The note with it: outcome: dose series up to 57.1 µM unless noted. The gist of the method:
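HEK293-ACE2 cells (Expi293F stably expressing human ACE2) seeded overnight, then compound for 1 h plus 48 h at 37C. Viability as ATP content by luminescence; normalized to wells with cells and media-only wells.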
(In general: Counterscreens check selectivity or assay interference.)

`C[C@H]1[C@H](OC(=O)CCC(=O)O)O[C@@H]2O[C@@]3(C)CC[C@H]4[C@H](C)CC[C@@H]1[C@@]24OO3`: the Potency in test [1] is 1.36 µM (active); in test [2] it was 2.24 µM (active); in test [3] it was 1.21 µM (active).
On to `CCC[C@@H]1C[C@@H](C(=O)N[C@@H](C2O[C@H](SC)[C@H](O)[C@@H](O)[C@H]2O)[C@H](C)Cl)N(C)C1` (some centres undefined), for which the Potency entry in test [4], in test [5], in test [6] and in test [7] was “inactive” in each case.
Take `CCCCCCC(=O)O[C@H]1CC[C@H]2[C@@H]3CCc4cc(O)ccc4[C@H]3CC[C@]12C`: the Potency result in test [4], in test [5], in test [6] and in test [7] was “inactive” each time.
As for `OCc1ccccc1`, the Potency result in test [4], in test [5], in test [6] and in test [7] was “inactive” each time. Besides, the activity change, negative = inhibition in test [2] was found to be 3.04%.
Consider `CN(C)C(=O)NC1CCC(CCN2CCN(c3cccc(Cl)c3Cl)CC2)CC1` (centres undefined), for which the Potency result in test [4], in test [5], in test [6] and in test [7] was “inactive” throughout. Besides, the activity change, negative = inhibition in test [2] was -20.6% [at 27.1 µM].
Regarding `CN1C2CC[C@@H]1CC(OC(=O)[C@H](CO)c1ccccc1)C2` (some centres undefined), the Potency result in test [4], in test [5], in test [6] and in test [7] was “inactive” in each case. For the same compound, the activity change, negative = inhibition in test [2] was -26.3%.
In the case of `C[N+](C)(C)CC(O)CC(=O)O` (centres undefined), the Potency result in test [4], in test [5], in test [6] and in test [7] was “inactive” each time.
Turning to `O=C1CCC(=O)N1CO`, the Potency result in test [4], in test [5], in test [6], in test [7] and in test [2] was “inactive” throughout.
Take `CCCCCCCC/C=C/CCCCCCCC(=O)O`: the Potency entry in test [4], in test [5], in test [6] and in test [7] was “inactive” throughout.
For `CC(=O)Oc1c(C)cc(OCC(O)CNC(C)C)c(C)c1C` (centres undefined), the Potency result in test [4], in test [5], in test [6] and in test [7] was “inactive” in each case.
`CCC(C)C(C(=O)OCC[N+](C)(CC)CC)c1ccccc1` (centres undefined): the Potency entry in test [4], in test [5], in test [6] and in test [7] was “inactive” in each case.
Regarding `C=CC1(C)CC(=O)C2(O)C(C)(O1)C(OC(C)=O)C(OC(=O)CCN(C)C)C1C(C)(C)CCC(O)C12C` (centres undefined), the Potency entry in test [4], in test [5], in test [6] and in test [7] was “inactive” in each case.
On to `O=C(O)C(O)[C@H](O)[C@H](O)[C@H](O)[C@H](O)CO` (some centres undefined), for which the Potency entry in test [4], in test [5], in test [6] and in test [7] was “inactive” each time.
`CC(=O)N[C@H](Cc1ccc2ccccc2c1)C(=O)N[C@H](Cc1ccc(Cl)cc1)C(=O)N[C@H](Cc1cccnc1)C(=O)N[C@@H](CO)C(=O)N[C@@H](Cc1ccc(O)cc1)C(=O)N[C@H](CCCNC(N)=O)C(=O)N[C@@H](CC(C)C)C(=O)N[C@@H](CCCN=C(N)N)C(=O)N1CCC[C@H]1C(=O)N[C@H](C)C(N)=O` (Ac-[d2Nal][dPhe(4-Cl)][d3Pal]SY[dCit]LRP[dA]-NH2): the Potency entry in test [4], in test [5], in test [6] and in test [7] was “inactive” in each case. For the same compound, the activity change, negative = inhibition in test [2] was -10.8% [at 27.1 µM].
As to `Cc1ncc(COP(=O)(O)O)c(CN)c1O`, the Potency result in test [4], in test [5], in test [6] and in test [7] was “inactive” throughout.
Turning to `CC[N+](CC)(CC)CCC(O)(c1ccccc1)C1CCCCC1` (centres undefined), the Potency result in test [4], in test [5], in test [6] and in test [7] was “inactive” in each case.
Turning to `CC[C@@H]1CCN[C@H](C(=O)N[C@@H]([C@H]2O[C@H](SC)[C@H](O)[C@@H](O)[C@H]2O)[C@H](C)Cl)C1`, the Potency entry in test [4], in test [5], in test [6] and in test [7] was “inactive” each time.
As for `CCN(CC)CCS(=O)(=O)[C@@H]1CCN2C(=O)c3coc(n3)CC(=O)C[C@H](O)/C=C(C)/C=C/CNC(=O)/C=C/[C@@H](C)[C@@H](C(C)C)OC(=O)[C@@H]12`, the Potency entry in test [4], in test [5], in test [6] and in test [7] was “inactive” throughout.
For `CCOc1ccc(N=C(C)Nc2ccc(OCC)cc2)cc1`, the Potency entry in test [4], in test [5], in test [6] and in test [7] was “inactive” in each case.
Regarding `CC1(C)C[C@H]1C(=O)N/C(=C\CCCCSC[C@@H](N)C(=O)O)C(=O)O`, the Potency entry in test [4], in test [5], in test [6] and in test [7] was “inactive” in each case. Besides, in test [2], the activity change, negative = inhibition is -28.6%.
For `Cc1ccc(/C(=C\CN2CCCC2)c2cccc(/C=C/C(=O)O)n2)cc1`, the Potency entry in test [4], in test [5], in test [6] and in test [7] was “inactive” in each case.
